Shown are actives, neighbours in structure and some others; about 10% of the full set was active somewhere.
JMJD2A Tudor inh: blocks the human JMJD2A Tudor domain. O75164. actives 4.4% (n = 390,000). AlphaScreen JMJD2A-Tudor / H3K4me3 peptide binding. AID 504339. Potency, µM (series often up to 114 µM), most hits filed as inhibitors; note: nearly all actives have a fitted effect of over 50% in size
Six1-Eya2 inh: blocks human Six1 binding to Eya2; actives 0.56% (n = 360,000); Q15475+O00167; AID 651725; AlphaScreen GST-Six1/His-Eya2 binding, biochemical; active compounds read low; activity change, % (concentration not given with the values); in the data active = activity change below about -65%; inconclusive = mostly about -30% to -63%
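Six1/Eya2 binding was read as AlphaScreen signal after compounds were pinned into GST-Six1 plus His-tagged Eya2 (5X stock 250/500 nM) in pH 8.0 Tris/NaCl/TCEP buffer, beads added, then incubated 1 h, 37 C, dark.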
G9a block: inhibitors of human histone lysine methyltransferase G9a; G9a H3K9 monomethylation, AlphaScreen, 2 h; Potency, µM (titrated, usually from 102 µM), actives largely listed as inhibitors; Q96KQ7; AID 504332; actives 8.8% (n = 350,000); note: nearly all actives have a fitted effect of over 75% in size
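G9a (20 nM) was preincubated 15 min with compound, then reacted 2 h at room temperature with 500 nM biotin-H3K9 peptide and 20 µM SAM. Monomethyl-H3K9 detected by AlphaScreen using anti-H3K9me1 antibody.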
CtBP-E1A blk: inhibitors of CtBP/E1A interaction. AlphaScreen GST-E1A/His-CtBP binding, 1536-well; active compounds read low. activity change, % (concentration not given with the values). actives 0.49% (n = 340,000). AID 651724; in the data active = activity change below about -65%; inconclusive = mostly about -30% to -63%
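Protein mix (5X: 125 nM each GST-E1A, His-CtBP) was incubated with pinned compound 2 h at 37 deg C in dark, in 50 mM Tris pH 8.0 buffer with 300 mM NaCl. Glutathione donor and nickel acceptor beads followed; AlphaScreen signal read after 1 h.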
HP1b chromo inh: blocks HP1-beta chromodomain binding to methylated histone tails. actives 0.56% (n = 390,000). Potency, µM (top dose mostly 114 µM), actives largely listed as inhibitors. P83916. AlphaScreen HP1-beta / biotin-H3K9me3 peptide binding; note: nearly all actives have a fitted effect of over 70% in size
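AlphaScreen: HP1-beta (50 nM) preformed 30 min with biotin-H3(1-18)K9me3 peptide (50 nM) in PBS pH 7.4, 0.01% Tween-20. Compound added for 30 min at RT, then streptavidin donor/nickel chelate acceptor beads (10 ug/mL) for 30 min.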
BAZ2B inh: inhibitors of human BAZ2B bromodomain; Q9UIF8; AlphaScreen BAZ2B-H3K14Ac peptide displacement; Potency, µM (top dose mostly 114 µM), usual class: inhibitors; actives 4.4% (n = 360,000); AID 504333; note: nearly all actives have a fitted effect of over 60% in size
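Complex of BAZ2B and biotin-H3K14Ac (50 nM apiece) forms over 30 min at RT, then faces library compounds up to 110 uM for another 30 min; AlphaScreen beads added, 20 min dark incubation, luminescence read.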
A number is an active result; – = inactive; ? = inconclusive; · = no result shown; [ ] = dose if it differs, or a comment. Unless noted, calls come from the whole dose curve; as a rule, active = well fitted inhibition curve with a large enough effect; inconclusive = small, poorly fitted or top-dose-only effect; inactive = no such curve, though single readings can be large or run the other way.

SMILES	JMJD2A Tudor inh	Six1-Eya2 inh	G9a block	CtBP-E1A blk	HP1b chromo inh	BAZ2B inh
O=C(CN1CCN(c2ccccc2O)CC1)Nc1ccc(S(=O)(=O)N2CCCCCC2)cc1	–	–	45µM	–	–	–
CCn1c(-c2ccco2)nc2ccccc21	–	–	6.3µM	–	–	–
CCCCN(C)CC(O)Cn1cc(/C=C/C(=O)c2ccc(C)cc2)c2ccccc21 (stereo not given)	50µM	–	–	·	–	?
CC(C)CCNC(=O)C(=O)Nc1cc2c3c(c1)CCC(=O)N3CCC2	–	–	–	–	–	–
Cc1ccc(NC(=O)Cn2c(O)c(N=NS(=O)(=O)c3ccc(C)cc3)c3ccccc32)cc1	25.1µM	–	2.51µM	–	–	–
O=C(OCc1cc(=O)n2nc(-c3cccs3)sc2n1)c1ccccc1Cl	–	·	–	·	–	–
COc1ccccc1Nc1c2c(nc3ccc(NC(=O)/C=C/c4cccc(OC)c4OC)cc13)CCCC2	?	·	11µM	·	–	?
CN1CCc2c(sc3c2C(=O)NC(c2ccc(-c4cccc(Cl)c4)o2)N3)C1 (stereo not given)	50µM	?	·	–	?	40µM
C=C(NCc1ccccc1)c1ccccc1O	·	·	–[12.7 µM]	·	·	·
COc1cccc(/C=N/NC(=O)c2cc3cc([N+](=O)[O-])ccc3s2)c1O	63.1µM	?	?	?	?	22.4µM
COC(=O)[C@]12CCCCC=C1N(Cc1ccc3c(c1)OCO3)C(=O)[C@H](CC(=O)N1CCN(C(=O)C3CC3)CC1)C2	·	–	·	–	·	·
CCc1ccc(N(C(=O)CNC(=O)c2ccco2)C(C(=O)NCC2CCCO2)c2ccccc2)cc1 (stereo not given)	–	–	·	–	–	–
O=C(COC(=O)c1ccccc1Nc1cccc(C(F)(F)F)c1)NCc1ccco1	56.2µM	–	28.2µM	–	?	44.7µM
COc1cccc(/C=N/NC(=O)c2ccoc2C)c1O	–[11.4 µM]	-74.4	–	-91.9	–	–
CCOC(=O)CSc1nsc(SCC(=O)OCC)c1C#N	–	–	–	–	–	–
CCOC(=O)C1CCN(Cc2ccc(F)c(F)c2)CC1	5.6µM	–	28µM	–	?	?
N#C/C(=C\c1ccccc1)C(=O)Nc1sc2c(c1C(N)=O)CCC2	–	·	–	·	–	–
Cc1cccc(NC(=S)N2CCN(S(=O)(=O)c3cccc(F)c3)CC2)c1	–	–	–	–	–	–
Cc1cccc(NC(=O)CSCC(=O)Nc2ccccc2N2CCCCC2)c1	–	–	–	–	–	–
Cc1ccc(C)c(Nc2nc3c(S(=O)(=O)c4ccc(Br)cc4)nnn3c3ccsc23)c1	56.2µM	·	17.8µM	·	–	50.1µM
Cc1cccc(Nc2nc(NCc3ccco3)c3ccccc3n2)c1	?	–	18µM	?	–	?
Nc1cc(=O)[nH]c(SCC(=O)N2CCC(Cc3ccccc3)CC2)n1	–	–	–[2.33 µM]	–	–	–
COc1ccc(-n2c(Cc3cccn3C)nnc2SCC(=O)Nc2cc(Cl)ccc2OC)cc1	?	–	40µM	–	–	?
Cc1cccc(Cl)c1OCCCn1ccnc1	7.9µM	–	10µM	·	28µM	28µM
O=C(COC(=O)/C=C/c1cccc(F)c1)Nc1ccc2[nH]c(=O)[nH]c2c1	–	–	–	–	–	–
SMILES	JMJD2A Tudor inh	Six1-Eya2 inh	G9a block	CtBP-E1A blk	HP1b chromo inh	BAZ2B inh
N#Cc1nc(N2CCCCC2)nc(N(c2ccccc2)c2ccccc2)n1	–	·	·	·	–	·
COc1ccc(NC(=O)N2CC[C@@]3(CCCN(C(=O)c4ccncc4)C3)C2)cc1	·	·	–[12.7 µM]	·	·	·
COc1ccc(-c2csc(NC(=O)C3=COCCO3)n2)c(OC)c1	–	–	?	–	–	?
O=Cc1c(NC2CCCCC2)c2ccccc2[nH]c1=O	–	–	–	–	–	–
CCC(C)(C)n1nnnc1C(c1ccccn1)N1CCN(c2cccc(OC)c2)CC1 (stereo not given)	–	–	20µM	–	–	–
COc1ccc(Cn2c(=O)[nH]c3cc(C(=O)NCCCN4CCCCC4)ccc3c2=O)cc1	–	–	–[2.33 µM]	–	–	–
COc1ccc(NC(=S)NNc2ccc(C(=O)O)cc2)cc1	–	–	79µM	–	?	–

Source: PubChem BioAssay (National Center for Advancing Translational Sciences (NCATS))
